Screening data: PubChem BioAssay, National Center for Advancing Translational Sciences (NCATS)
Shown are actives, neighbours in structure and some others; about 20% of the full set was active somewhere.
Pf growth 96h: Primary qHTS for delayed death inhibitors of the malarial parasite plastid, 96 hour incubation | P. falciparum luciferase reporter growth, 96 h | Potency, µM (top dose mostly 28.7 µM), most hits filed as inhibitors | 320,000 tested, 6.9% active
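Erythrocytes infected with luciferase-expressing P. falciparum were dispensed at 2% hematocrit and 0.05% parasitemia (final), then incubated with compounds 96 hours at 37 C in 5% CO2. Luminescence after detection reagent addition reported growth.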
HCMV inh: qHTS Assay for inhibitors of the human cytomegalovirus (HCMV); HFF cells, HCMV-luciferase reporter, 72 h; stronger effect = lower value; activity change, negative = inhibition, % at 57.5 µM; 410,000 tested, 4.5% active; in the data active = activity change below about -60%; inconclusive = no clear call, values can overlap the other calls; inactive = above about -39%
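Two compound doses tested in HFFs infected with HCMV-luciferase, MOI 1 PFU/cell, 72 h at 37C. Lysate luminescence read with OneGlo; data normalized against buffer-only and 10uM Salinomycin inhibitor controls.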
CHX counter: Cycloheximide Counterscreen for Small Molecule Inhibitors of Shiga Toxin; max response, %; cell reporter, cycloheximide protein synthesis inhibition counterscreen; 300,000 tested, 12% active; AID 2314, 2010; in the data active = max response mostly above about 13%, no sharp cut-off; inactive = mostly below about 14%; also: read at 38.3 µM for the half of the compounds with a filed dose
Shiga toxin inh: A qHTS for Small Molecule Inhibitors of Shiga Toxin; Vero cells, Shiga toxin protein synthesis inhibition reporter; inhibition, % at 38.7 µM; 290,000 tested, 9.2% active; AID 2315, 2010; in the data active = inhibition mostly above about 28%, no sharp cut-off; inactive = mostly below about 43%
Pf growth 48h: Primary qHTS for delayed death inhibitors of the malarial parasite plastid, 48 hour incubation. P. falciparum luciferase growth in erythrocytes, 48 h. Potency, µM (top dose mostly 28.7 µM), usual class: inhibitors. 310,000 tested, 5.9% active. AID 504832, 2011
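Parasite viability was followed by luminescence of a genomically integrated firefly luciferase. Cultures held 0.1% parasitemia at 2% hematocrit (final), incubated under 5% CO2 at 37 C.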
Of the large screens only hits and unclear results are named; the others gave an inactive call. Unless noted, calls follow the shape of the dose curve; as a rule, active = well fitted inhibition curve with a large enough effect; inconclusive = small, poorly fitted or top-dose-only effect, or another doubt; inactive = no such curve, though single readings can be large or run the other way.

CCc1ccc(-c2cn3nc(-c4ccccc4)cnc3n2)cc1	CHX counter 25, Shiga toxin inh 64
CCOC(=O)c1ccc(N2N=C(C)/C(=C/C=C/c3ccco3)C2=O)cc1	Pf growth 96h 13µM
Cc1ccc(NC(=O)Nc2ccc(F)c(Cl)c2)cc1	HCMV inh inconclusive, CHX counter 30, Shiga toxin inh 82
O=C(Cc1cccc([N+](=O)[O-])c1)NCc1nc2cccnc2n1Cc1ccc(F)cc1	none (no result: Pf growth 96h, CHX counter, Shiga toxin inh, Pf growth 48h)
Cc1nn(-c2ccccc2)nc1C(=O)NNC(=O)c1ccc(C(F)(F)F)cc1	none
O=C1CN(C(=O)/C=C/c2ccc(Cl)cc2Cl)CCN1	CHX counter 33.9, Shiga toxin inh 58.8
O=C1CSC(c2ccccc2F)N1c1ccccc1 (centres undefined)	Pf growth 96h 8.3µM
CCCCC(CC)C(=O)N1CCN(C(=O)c2ccco2)CC1 (centres undefined)	Pf growth 96h inconclusive
Cc1cccc(C(=O)N(Cc2ccco2)Cc2ccccc2F)c1	none (no result: Pf growth 96h, CHX counter, Shiga toxin inh, Pf growth 48h)
Cc1cc(=O)oc2cc(NC(=O)CN3C(=O)NC(C)(c4ccccc4)C3=O)ccc12 (centres undefined)	none (no result: CHX counter, Shiga toxin inh)
COc1ccc(-c2cc3nc[nH]c(=O)c3s2)cc1	CHX counter 35 (no result: Pf growth 96h)
CCCOc1ccc(-c2cnc(SCC(N)=O)nc2N)cc1	none (no result: Pf growth 96h)
O=C(N/N=C/c1cccc(O)c1)C(=O)N1CCCCCC1	Pf growth 96h inconclusive
COc1ccc(-c2cc(-c3ccccc3)nc(SCC(=O)Nc3ncc(C)s3)c2C#N)cc1	Pf growth 96h inconclusive, Pf growth 48h 8.3µM
C/C(=N\NC(=O)C1COc2ccccc2O1)c1cccs1 (centres undefined)	HCMV inh -60 (no result: Pf growth 48h)
COc1cc(C(=O)NCC(=O)N/N=C(C)\C=C\c2ccccc2)cc(OC)c1OC	Pf growth 96h inconclusive, HCMV inh -73
COc1ccccc1Cn1c(-c2ccco2)nc2nc3ccccc3nc21	none (no result: Pf growth 96h, CHX counter, Shiga toxin inh, Pf growth 48h)
Cc1nccc(-c2cc(-c3ccc(Cl)cc3Cl)no2)n1	CHX counter 36, Shiga toxin inh 97
Cc1ccc(OCCSc2nc(N)cc(N)n2)cc1	Pf growth 96h inconclusive, CHX counter 53, Shiga toxin inh 130
Cc1nc(N)nc(N/N=C/c2ccccc2)n1	CHX counter 14, Shiga toxin inh 41
Cn1cc(S(=O)(=O)Nc2cccc3ccccc23)c(=O)n(C)c1=O	none (no result: HCMV inh)
C#CCn1cnc2c(oc3ccccc32)c1=O	CHX counter 34 (no result: HCMV inh)
COc1ccc(OC)c(-c2csc(NC(=O)C3COc4ccccc4O3)n2)c1 (centres undefined)	none
Cc1ccccc1NC(=O)c1ccccn1	CHX counter 29, Shiga toxin inh 57
O=C(Nc1cccc(Cl)c1Cl)c1cc2nc(-c3ccc(Cl)cc3)cc(C(F)(F)F)n2n1	none (no result: Pf growth 96h, CHX counter, Shiga toxin inh, Pf growth 48h)
CCOC(=O)c1c(-c2ccccc2)nc2c(C)cccn12	none
Cc1nc2ccccc2c(=O)n1-c1ccc(Br)cn1	CHX counter 27, Shiga toxin inh 55
COc1ccccc1OC(=O)CCc1nc2ccccc2s1	Pf growth 48h 10.4µM
Cc1ccc(S(=O)(=O)CC(=O)Nc2nccs2)cc1	Pf growth 48h inconclusive (no result: CHX counter, Shiga toxin inh)
Cc1noc(C)c1C(=O)OCC(=O)N1CCc2ccccc21	none (no result: Pf growth 96h, CHX counter, Shiga toxin inh, Pf growth 48h)
CC(C)Oc1ccc(C(=O)NN2C(=O)NC3(CCCCC3)C2=O)cc1	none (no result: CHX counter, Shiga toxin inh)
CCOc1ccc(OCC)c(NC(=O)CCn2cccc2)c1	none (no result: Pf growth 96h)
COc1cc(-c2[nH]ncc2CN2CCN(Cc3cccs3)CC2)cc(OC)c1OC	Pf growth 96h inconclusive, Pf growth 48h inconclusive
N#Cc1ccc(NC(=O)Nc2ccc(Cl)cc2)cc1	HCMV inh -101, CHX counter 38, Shiga toxin inh 61, Pf growth 48h inconclusive
CCOC(=O)C1(c2ccccc2)NC(c2ccccc2C)C2C(=O)N(c3ccc4c(c3)OCO4)C(=O)C21 (centres undefined)	Pf growth 96h inconclusive, Pf growth 48h inconclusive
Cc1nn(-c2ccc(F)cc2)c(Cl)c1/C=C/C(=O)N1CCNC(=O)C1	Pf growth 96h 13.1µM, HCMV inh inconclusive
Cc1cc(NC2CCCC2)n2ncc(-c3ccccc3)c2n1	HCMV inh -90, CHX counter 23
COCCNC(=O)C(=O)N/N=C/c1cccs1	none
COc1ccc(-c2cc(-c3cccs3)c(C#N)c(SCC(=O)NCc3ccccc3OC)n2)cc1	Pf growth 96h 10µM, HCMV inh -61, Pf growth 48h 2.3µM
COc1ccccc1-n1c(SCC(=O)N2CCc3ccccc32)nc2c(c1=O)SCC2	Pf growth 96h inconclusive, Pf growth 48h 12µM
COc1cccc(NC(=O)c2cccc(N3C(=O)C4CCC(C)CC4C3=O)c2)c1 (centres undefined)	Pf growth 96h 4.1µM, Pf growth 48h 2.3µM
CCC(C)n1c(-c2cccs2)nc2nc3ccccc3nc21 (centres undefined)	Pf growth 48h inconclusive (no result: Pf growth 96h)
O=C(O)C1C=Cc2ccccc2N1C(=O)c1ccccc1 (centres undefined) (tested in a mixture with another compound)	none (no result: Pf growth 96h, CHX counter, Shiga toxin inh, Pf growth 48h)
CCN1CCN(C(c2cccs2)C(C)NC(=S)Nc2cccc(C)c2C)CC1 (centres undefined)	Pf growth 96h inconclusive
O=C(Nc1ccc(Cl)c(Cl)c1)Nc1ccon1	CHX counter 18
CCCCNC(=O)c1nn(C)c2c1CSc1ccccc1-2	none (no result: Pf growth 96h, CHX counter, Shiga toxin inh, Pf growth 48h)
COCc1nn2c(N)c(-c3ccccc3)cnc2c1-c1ccccc1	Pf growth 96h inconclusive, CHX counter 38, Shiga toxin inh 33
Cc1cn(-c2ccccc2)c(C)c1/C=N\Nc1nc(N2CCOCC2)nc(N2CCOCC2)n1	Pf growth 48h 8.3µM
CN1C(C(=O)NCc2ccco2)CC2Cn3c(nc4cc(Cl)c(Cl)cc43)C21 (centres undefined)	CHX counter 13.4
C=CCn1c(-c2cccc(OC)c2)nc2nc3ccccc3nc21	CHX counter 32
O=C(NC1CCCC1)c1cc(=O)[nH]c2ccccc12	Pf growth 96h inconclusive
COc1cccc(N(C(=O)c2cccs2)c2nc3ccccc3s2)c1	HCMV inh -101, Pf growth 48h inconclusive (no result: Pf growth 96h)
CC(=O)c1c(-c2ccc(Cl)cc2Cl)noc1C	none
Cc1cccn2c(N)c(-c3ccccc3)nc12	Pf growth 96h inconclusive, CHX counter 20
Cc1ccc(C2(c3noc(CN4C[C@@H](C)O[C@@H](C)C4)n3)CCCC2)cc1	Pf growth 96h 12µM, Pf growth 48h 12µM
COc1ccc(-n2c3c(cc(C(=O)N4CCN(CCO)CC4)c2=O)C(=O)CC(C)(C)C3)cc1	Pf growth 96h 10µM
CCc1cc(/C(Cc2ccc3ccccc3n2)=N\O)c(O)cc1O	Pf growth 96h 1.65µM
Cc1cccc(NC(=O)c2cccc(N3C(=O)C4CCC(C)CC4C3=O)c2)c1C (centres undefined)	none
CCN1CCN(C(=O)CCCn2c(C)c3cnn(-c4ccccc4)c(=O)c3c2C)CC1	Pf growth 96h 2.6µM (no result: Pf growth 48h)
